NCOA1 inh = SRC1 coactivator transcriptional activity inhibitors, primary screen, cell-based, luminescence | Nuclear receptor coactivator 1 (Homo sapiens), Q15788 | HEK293 GAL4-SRC1 luciferase reporter | inhibition, % at 3.6 µM | hit rate 0.12% among 360,000;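 active means inhibition above the campaign mean plus 3 SD, with each screening campaign given its own cutoff, cut at about 60% in these data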;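 further: 0% = DMSO treated cells and 100% = gossypol at 36 µM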
COUP-TFII inh = NR2F2 transcriptional activity inhibitors, primary screen, cell-based, luciferase reporter, HEK293T, luminescence | inhibition, % at 8.6 µM | COUP transcription factor 2 (Homo sapiens), P24468 | AID 686940, 2013 | HEK293T NGFI-A luciferase reporter | hit rate 0.7% among 370,000;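 active means inhibition above a per-plate cutoff, mean inhibition of test wells between control levels plus 3 SD, cut at about 38% in these data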;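 further: cells cotransfected with COUP-TFII expression vector driving the NGFI-A reporter; 0% = median of COUP-TF2 test wells and 100% = reporter-only cells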
SRC3 inh = SRC3 coactivator transcriptional activity inhibitors, primary screen, cell-based, luminescence. AID 588352, 2011. hit rate 0.17% among 360,000. Nuclear receptor coactivator 3 (Homo sapiens), Q9Y6Q9. HEK293 GAL4-SRC3 luciferase reporter. inhibition, % at 3.6 µM;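 active means inhibition above a per-campaign cutoff, the mean of all compounds plus 3 SD, cut at about 60% in these data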;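 further: 0% = DMSO-treated cells and 100% = gossypol-treated cells at 36 µM; higher means less SRC3-driven luciferase light from the GAL4 reporter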
Target sequence (Q9Y6Q9 whole entry, looked up, the tested form may be a part): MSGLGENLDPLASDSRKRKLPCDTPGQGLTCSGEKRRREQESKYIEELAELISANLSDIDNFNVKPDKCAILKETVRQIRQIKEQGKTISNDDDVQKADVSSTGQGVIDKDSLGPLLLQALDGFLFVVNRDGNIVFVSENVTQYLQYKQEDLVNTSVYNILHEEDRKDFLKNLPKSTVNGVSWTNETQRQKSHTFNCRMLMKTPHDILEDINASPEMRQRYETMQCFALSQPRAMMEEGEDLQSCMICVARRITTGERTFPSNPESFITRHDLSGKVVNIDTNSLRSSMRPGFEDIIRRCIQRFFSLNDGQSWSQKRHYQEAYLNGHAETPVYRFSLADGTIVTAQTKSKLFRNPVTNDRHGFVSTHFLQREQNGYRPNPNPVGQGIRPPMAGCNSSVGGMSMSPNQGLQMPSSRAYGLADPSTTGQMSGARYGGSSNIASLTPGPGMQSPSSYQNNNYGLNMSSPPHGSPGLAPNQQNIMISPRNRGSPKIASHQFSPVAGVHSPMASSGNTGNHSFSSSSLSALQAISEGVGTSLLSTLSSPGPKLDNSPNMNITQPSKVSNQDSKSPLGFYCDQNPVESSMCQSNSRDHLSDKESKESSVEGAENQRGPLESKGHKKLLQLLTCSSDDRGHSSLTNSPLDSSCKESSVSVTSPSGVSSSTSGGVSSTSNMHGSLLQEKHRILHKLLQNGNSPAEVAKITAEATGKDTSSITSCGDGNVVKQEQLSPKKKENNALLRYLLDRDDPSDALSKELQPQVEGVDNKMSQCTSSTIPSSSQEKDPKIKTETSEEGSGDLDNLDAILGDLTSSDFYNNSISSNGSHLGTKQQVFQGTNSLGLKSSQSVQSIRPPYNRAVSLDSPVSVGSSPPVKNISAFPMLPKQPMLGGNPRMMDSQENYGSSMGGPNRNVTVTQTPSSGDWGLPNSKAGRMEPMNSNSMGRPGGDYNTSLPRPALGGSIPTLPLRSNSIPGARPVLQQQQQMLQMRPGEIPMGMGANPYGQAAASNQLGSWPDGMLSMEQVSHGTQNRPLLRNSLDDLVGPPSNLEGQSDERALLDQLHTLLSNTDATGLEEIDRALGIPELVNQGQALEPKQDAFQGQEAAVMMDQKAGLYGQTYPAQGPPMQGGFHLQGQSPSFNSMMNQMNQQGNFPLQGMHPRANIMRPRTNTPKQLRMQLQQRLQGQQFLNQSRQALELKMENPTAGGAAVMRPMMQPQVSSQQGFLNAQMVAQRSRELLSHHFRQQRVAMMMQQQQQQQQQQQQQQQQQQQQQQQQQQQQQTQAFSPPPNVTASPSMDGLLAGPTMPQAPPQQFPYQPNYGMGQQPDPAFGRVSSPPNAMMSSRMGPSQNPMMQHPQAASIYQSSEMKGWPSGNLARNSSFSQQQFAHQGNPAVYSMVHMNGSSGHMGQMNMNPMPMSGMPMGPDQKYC
NR5A2 inv ag = LRH-1 (NR5A2) inverse agonists, primary screen, cell-based, luminescence, HEK293T, StAR-luciferase reporter | inhibition, % at 3.6 µM | hit rate 0.13% among 360,000 | LRH-1 transfected, 24 h | Nuclear receptor subfamily 5 group A member 2 (Homo sapiens), O00482 | AID 602396, 2012;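 active means inhibition above the mean inhibition of all tested compounds plus 3 SD, cut at about 73% in these data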;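 further: 0% = DMSO wells and 100% = reporter-only cells lacking LRH-1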
NCOA2 inhibitor = inhibition of GAL4-SRC2 driven luciferase reporter, primary screen, SRC2 inhibitor project, cell-based, luminescence | AID 651957, 2012 | inhibition, % at 9 µM | hit rate 0.17% among 370,000 | HEK293 GAL4-SRC2 luciferase reporter | Nuclear receptor coactivator 2 (Homo sapiens), Q15596;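 active means inhibition above the mean inhibition of all tested compounds plus 3 SD, set per campaign, cut at about 52% in these data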;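 further: 0% = DMSO treated cells and 100% = cells given Gossypol at 36 µM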
Gal4-VP16 ctr = Gal4-VP16 luciferase reporter inhibitors, counter-screen for COUP-TFII antagonist project, cell-based, luminescence, HEK293 | inhibition, % at 8.5 µM | shares compounds with COUP-TFII inh | hit rate 25% among 2,500; in the data active means inhibition above about 13%
COUP-TFII conf = NR2F2 transcriptional activity inhibitors, confirmation, cell-based, luciferase reporter, HEK293, triplicate | HEK293 NGFI-A luciferase reporter, luminescence | inhibition, % at 8.5 µM | shares compounds with COUP-TFII inh | AID 687008, 2013 | hit rate 45% among 2,500;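 active means mean inhibition over three repeats above a set limit taken from the earlier primary screen, cut at about 38% in these data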;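 further: 100% = cells given the luciferase reporter alone without the COUP-TF2 vector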
The depositor's hits bear a star; · = no result given. Only some compounds are listed: those with a hit (about 0.81% of all), similar ones and a draw of the others.

SMILES	NCOA1 inh	COUP-TFII inh	SRC3 inh	NR5A2 inv ag	NCOA2 inhibitor	Gal4-VP16 ctr	COUP-TFII conf
Cc1ccc(-c2csc3ncnc(NCCN4CCOCC4)c23)cc1	24	38*	30	-3	28	9	24
O=C(Nc1nc(-c2ccccc2)cs1)c1ccc(S(=O)(=O)N2CCc3ccccc32)cc1	11	51*	-6	7	22	5	12
CCOC(=O)C1CCCN(S(=O)(=O)c2ccc(S(=O)(=O)N(CC)CC)cc2)C1 (stereo not drawn)	7	68*	26	43	17	10	66*
Cc1cc(N)n(Cc2ccc(Cl)cc2)n1	1	4	13	-2	-4	·	·
O=C(c1ccc(Cl)c(S(=O)(=O)N2CCCCCC2)c1)N1CCCCC1	-3	11	-9	4	-54	·	·
COc1ccc(S[C@]2(C(=O)N3CCOCC3)CC(=O)N(c3ccc(OC)cc3)[C@@H]2c2ccc(OC)cc2)cc1	·	4	·	·	-42	·	·
Clc1ccccc1CN(Cc1ccccc1)c1ncnc2nc[nH]c12	-4	-4	8	6	6	·	·
Cc1ccc(/C=C2/Sc3ccccc3N(CC(=O)NCC3CCCO3)C2=O)cc1 (stereo not drawn)	8	·	4	-14	·	·	·
C#CCNC(=O)C[C@H]1C[C@@]2(C(=O)OC)C(=C[C@H](C(C)(C)C)O[C@@H]2C)N(Cc2ccc(Cl)cc2Cl)C1=O	·	-5	·	·	6	·	·
Cc1ccc(S(=O)(=O)N(C)c2ccc(OCC(=O)Nc3nc4ccccc4s3)cc2)cc1	-3	39*	5	0	9	5	28
FC(F)(F)c1ccc2nc(CNc3nc(N4CCOCC4)nc4c3ncn4-c3ccsc3)[nH]c2c1	·	69*	·	·	·	23*	42*
CNC(=S)N(CCCN(C)C)Cc1cc2cc3c(cc2[nH]c1=O)OCCO3	-17	-18	-10	0	-32	·	·
O=C(Nc1ccc2c(c1)OCO2)c1ccc(Br)c(S(=O)(=O)N2CCCC2)c1	-3	43*	2	-20	1	-34	-14
Cc1ccc(NCC(=O)Nc2c(C)n(C)n(-c3ccccc3)c2=O)cc1S(=O)(=O)N(C)C	-4	-16	13	9	8	·	·
CCCCNC(=O)C1(C)CCN1C(=O)c1ccc2c(c1)C(C)(C)CCC2(C)C (stereo not drawn)	1	20	3	16	28	·	·
O=c1ccn2c(n1)OC1CC2OC1COC(c1ccccc1)(c1ccccc1)c1ccccc1 (stereo not drawn)	·	-11	·	·	-7	·	·
O=C1CC(c2ccc3c(c2)OCO3)Sc2nc3ccccc3n21 (stereo not drawn)	29	42*	37	39	2	-72	36
Cc1ccc(/C=C2/CNC/C(=C/c3ccc(C)cc3)C2=O)cc1	36	47*	12	80*	-54	54*	50*
C[C@@H]1Cc2cc(O)c(O)c(O)c2C(=O)O1	·	13	·	·	1	·	·
CCCc1c(-c2ccc(OC)cc2)ncn1CCc1ccccc1OC	·	47*	·	·	17	-8	-6
Cc1onc(-c2c(F)cccc2Cl)c1-c1ncc(-c2ccc(Cl)cc2)o1	·	-10	·	·	13	·	·
NC(COCc1ccccc1)c1csc(Nc2ncccn2)n1 (stereo not drawn)	3	4	-8	-12	-39	·	·
COCCn1c(C)cc(C(=O)COc2nc3ccccc3nc2C)c1C	0	67*	7	10	25	6	47*
Cc1ccc(NC(=O)C2CCN(S(=O)(=O)c3ccc(N4CCCC4=O)cc3)CC2)cc1Cl	-1	66*	6	24	38	2	46*
O=C(NC1=NCCS1)C1COc2ccccc2O1 (stereo not drawn)	22	49*	28	-10	57*	19*	49*
COc1ccc(N=C(N)NC(=O)OCc2ccccc2)cc1	·	-20	·	·	-56	·	·

Screens as filed in PubChem.
